# Reference: ChEMBL document CHEMBL3988442, “University of Dundee, Small-Polar-MMV Screening Library” (2021)
# Molecular target: T1, Aspartate--tRNA(Asp/Asn) ligase (Mycobacterium tuberculosis (strain ATCC 25618 / H37Rv)) (UniProt P9WFW3); note: in the data most compounds retested in dose-response had high values
# T1 sequence (whole entry): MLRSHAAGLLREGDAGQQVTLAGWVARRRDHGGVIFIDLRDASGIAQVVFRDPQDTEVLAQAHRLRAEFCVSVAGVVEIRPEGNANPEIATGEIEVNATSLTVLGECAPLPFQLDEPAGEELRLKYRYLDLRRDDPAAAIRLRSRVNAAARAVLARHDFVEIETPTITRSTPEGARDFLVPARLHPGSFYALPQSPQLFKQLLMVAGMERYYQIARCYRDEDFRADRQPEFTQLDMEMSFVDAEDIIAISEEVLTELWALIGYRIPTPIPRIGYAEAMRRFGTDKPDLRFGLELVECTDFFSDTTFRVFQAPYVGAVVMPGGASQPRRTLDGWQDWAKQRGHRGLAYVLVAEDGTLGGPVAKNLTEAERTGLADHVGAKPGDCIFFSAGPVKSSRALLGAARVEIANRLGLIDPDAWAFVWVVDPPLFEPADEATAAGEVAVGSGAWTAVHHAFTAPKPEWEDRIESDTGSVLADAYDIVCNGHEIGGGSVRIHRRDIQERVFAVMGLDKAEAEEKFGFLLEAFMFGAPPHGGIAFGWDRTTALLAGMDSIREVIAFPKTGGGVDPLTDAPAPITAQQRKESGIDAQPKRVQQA
# Experiment: Assay for Asp RNA synthetase-1 from Mycobacterium tuberculosis
# Format: functional
# Design: scale not given: direction of the effect not stated beside the values
# Conditions: 30 µM
row,Structure (SMILES),Percent Effect [%]
1,c1ccc(-c2ccc(C3CNCCO3)nc2)cc1 (stereo not given),7.81
2,Cc1ccccc1CC(=O)N(C)C1CCN(c2ccccn2)CC1,-1.19
3,OCCOc1nc(-c2ccccc2Cl)no1,-8.6
4,CCCn1c(C)c(CC(=O)N(C)CCOC)c2c1CC(C)(C)CC2=O,1.4
5,CNS(=O)(=O)c1ccc(C(=O)N2CCCC2c2ccccc2)o1 (stereo not given),-0.871
6,O=S(=O)(NCC1(O)CCOc2ccccc21)c1ccc(Br)s1 (stereo not given),3.31
7,Cc1nc(CN2CCCN(C(=O)C3(C#N)CCCCC3)CC2)cs1,1.34
8,COCCN1CCC(CNC(=O)C2(c3cccc(C)c3)CC2)CC1,5.2
9,COc1ccccc1CC1CCCN(CC(=O)N2CCOCC2)C1 (stereo not given),-1.41
10,COc1ccccc1CC(=O)NCc1c(C)nc2cc(=O)[nH]n2c1C,-0.878
11,CN(C)Cc1cc(=O)n2c(n1)CN(C(=O)Cc1ccsc1)CCC2,-1.04
12,Cc1nnc(Nc2cccc(C3CCN(CCO)CC3)n2)s1,-2.1
13,CCNC(=O)c1nnc2ccc(N3CCOCC3)cc2n1,0.9
14,CNc1cncc(C2CCCN2Cc2ccccc2OCC(=O)O)n1 (stereo not given),4.48
15,Cc1cc(C)nc(CCNC(=O)C(c2ccc(F)cc2)N(C)C)n1 (stereo not given),-1.5
16,COCCC(=O)N1CC[C@@H](N(C)C)[C@@H]1Cc1ccccc1,-3.16
17,CSc1ccc(NS(=O)(=O)c2cnn(C)c2)cn1,1.57
18,CN(C)CC(=O)N1CCCC2(CCC(=O)N(CCc3c[nH]cn3)C2)C1 (stereo not given),0.773
19,CCc1nc(CN(C(C)=O)C2CCN(Cc3cnc(C)cn3)C2)no1 (stereo not given),-0.742
20,O=C(c1cnoc1)N1CCC[C@]2(C[C@H](Oc3ncccc3F)CO2)C1,-2.03

row,Structure (SMILES),Percent Effect [%]
1,CCc1nnc2n1CCN(CC(=O)Nc1sccc1C#N)C2,-0.787
2,Cc1cnn(C2CCCN(C(=O)Cc3ccc(-n4cccn4)cc3)C2)c1 (stereo not given),-4.37
3,CC(=O)N1C[C@H](NC(=O)c2cscn2)[C@@H]2OCCC[C@@H]21,-2.64
4,COCCN1CCCN(C(=O)NC(C)Cn2cccn2)CC1 (stereo not given),1.3
5,O=C(NCCn1ccnc1)c1ccn(-c2cccc(F)c2)n1,5.59
6,CCn1cnnc1C1CCN(C(=O)c2ccccc2OC)CC1,-4.13
7,c1cnnc(N2CCCC2CNc2ncnc3c2CCC3)c1 (stereo not given),-0.597
8,COCC(=O)N1CCCC2(CCN(c3ccsc3)C2=O)C1 (stereo not given),-1.49
9,Cc1ncc2c(n1)CCN(Cc1nc3ccccc3o1)C2,6.98
10,O=C(CCc1nccs1)N1CCN(c2ccccc2F)CC1,-6.57
11,Cc1oc(-c2ccco2)nc1CC(=O)N1CCC(C(O)C(F)(F)F)CC1 (stereo not given),-5.79
12,O=C(NCc1ccc(-n2cncn2)nc1)c1ccoc1,3.8
13,Cc1cc(C)c(OCC(=O)NS(=O)(=O)c2c(C)noc2C)c(C)c1,-3.08
14,CCc1nc(C2CCCN2C(=O)c2ccoc2C)no1 (stereo not given),1.77
15,CCn1c(CN2CCN(CC(N)=O)CC2)nc2c(F)cccc21,-3.37
16,CCOc1ccnc(N2CCN(C(=O)c3cn[nH]c3CC)CC2)n1,-1.77
17,CCn1ncc(NC(=O)c2cc(C3CC3)nc3c2c(C)nn3C)c1C,-1.99
18,CC(C)Oc1ncnc2c1CCN(Cc1cccs1)CC2,1.14
19,O=S(=O)(C1CC1)N1CCO[C@H]2[C@H](OCC3CCCC3)CC[C@@H]21,0.291
20,Cc1ccc([C@@H]2CN(S(=O)(=O)C(C)C)C[C@H]2N(C)C)cc1,0.183

# Molecular target: Shiga toxin 2 (Escherichia coli O157:H7) (UniProt P09385+P09386)
# Experiment: E. coli 0.157:H7 Shiga Toxin SOP - stx2 screening assay
# Format: functional
# Design: scale not given: direction of the effect not stated beside the values
# Conditions: 30 µM
row,Structure (SMILES),Percent Effect [%]
1,c1ccc(-c2ccc(C3CNCCO3)nc2)cc1 (stereo not given),-59.5
2,Cc1ccccc1CC(=O)N(C)C1CCN(c2ccccn2)CC1,6.11
3,OCCOc1nc(-c2ccccc2Cl)no1,-16.2
4,CCCn1c(C)c(CC(=O)N(C)CCOC)c2c1CC(C)(C)CC2=O,-6.17
5,CNS(=O)(=O)c1ccc(C(=O)N2CCCC2c2ccccc2)o1 (stereo not given),34
6,O=S(=O)(NCC1(O)CCOc2ccccc21)c1ccc(Br)s1 (stereo not given),17.9
7,Cc1nc(CN2CCCN(C(=O)C3(C#N)CCCCC3)CC2)cs1,11.8
8,COCCN1CCC(CNC(=O)C2(c3cccc(C)c3)CC2)CC1,-5.28
9,COc1ccccc1CC1CCCN(CC(=O)N2CCOCC2)C1 (stereo not given),16.7
10,COc1ccccc1CC(=O)NCc1c(C)nc2cc(=O)[nH]n2c1C,13.6
11,CN(C)Cc1cc(=O)n2c(n1)CN(C(=O)Cc1ccsc1)CCC2,-17
12,Cc1nnc(Nc2cccc(C3CCN(CCO)CC3)n2)s1,2.64
13,CCNC(=O)c1nnc2ccc(N3CCOCC3)cc2n1,-20.2
14,CNc1cncc(C2CCCN2Cc2ccccc2OCC(=O)O)n1 (stereo not given),3.64
15,Cc1cc(C)nc(CCNC(=O)C(c2ccc(F)cc2)N(C)C)n1 (stereo not given),-52.8
16,COCCC(=O)N1CC[C@@H](N(C)C)[C@@H]1Cc1ccccc1,2.6
17,CSc1ccc(NS(=O)(=O)c2cnn(C)c2)cn1,-7.54
18,CN(C)CC(=O)N1CCCC2(CCC(=O)N(CCc3c[nH]cn3)C2)C1 (stereo not given),-43.1
19,CCc1nc(CN(C(C)=O)C2CCN(Cc3cnc(C)cn3)C2)no1 (stereo not given),-16.6
20,O=C(c1cnoc1)N1CCC[C@]2(C[C@H](Oc3ncccc3F)CO2)C1,-8.52

row,Structure (SMILES),Percent Effect [%]
1,CCc1nnc2n1CCN(CC(=O)Nc1sccc1C#N)C2,24.4
2,Cc1cnn(C2CCCN(C(=O)Cc3ccc(-n4cccn4)cc3)C2)c1 (stereo not given),4.84
3,CC(=O)N1C[C@H](NC(=O)c2cscn2)[C@@H]2OCCC[C@@H]21,6.1
4,COCCN1CCCN(C(=O)NC(C)Cn2cccn2)CC1 (stereo not given),-9.78
5,O=C(NCCn1ccnc1)c1ccn(-c2cccc(F)c2)n1,0.0864
6,CCn1cnnc1C1CCN(C(=O)c2ccccc2OC)CC1,14.1
7,c1cnnc(N2CCCC2CNc2ncnc3c2CCC3)c1 (stereo not given),2.94
8,COCC(=O)N1CCCC2(CCN(c3ccsc3)C2=O)C1 (stereo not given),0.668
9,Cc1ncc2c(n1)CCN(Cc1nc3ccccc3o1)C2,-21.4
10,O=C(CCc1nccs1)N1CCN(c2ccccc2F)CC1,-11.9
11,Cc1oc(-c2ccco2)nc1CC(=O)N1CCC(C(O)C(F)(F)F)CC1 (stereo not given),4.07
12,O=C(NCc1ccc(-n2cncn2)nc1)c1ccoc1,-9.83
13,Cc1cc(C)c(OCC(=O)NS(=O)(=O)c2c(C)noc2C)c(C)c1,21.6
14,CCc1nc(C2CCCN2C(=O)c2ccoc2C)no1 (stereo not given),-24
15,CCn1c(CN2CCN(CC(N)=O)CC2)nc2c(F)cccc21,6.95
16,CCOc1ccnc(N2CCN(C(=O)c3cn[nH]c3CC)CC2)n1,5.02
17,CCn1ncc(NC(=O)c2cc(C3CC3)nc3c2c(C)nn3C)c1C,-23
18,CC(C)Oc1ncnc2c1CCN(Cc1cccs1)CC2,17.6
19,O=S(=O)(C1CC1)N1CCO[C@H]2[C@H](OCC3CCCC3)CC[C@@H]21,8.36
20,Cc1ccc([C@@H]2CN(S(=O)(=O)C(C)C)C[C@H]2N(C)C)cc1,12.9
